# Data: PubChem BioAssay (NCATS)
# Where “and” joins values, the source holds several entries; their conditions need not be identical. Identical values can stand only once. Records with an inconclusive call do not appear. A call without a number means that no potency is given here. A structure can be active in one record and inactive in another. Calls of active or inactive are those of the source. Calls follow the shape of the dose curve; as a rule, active = well fitted curve in the direction sought with a large enough effect; inconclusive = small, poorly fitted or top-dose-only effect, or another doubt; inactive = no such curve, though single readings can be large; an effect the other way counts as inactive or inconclusive.
# Assays:
# [1] = Primary qHTS for inhibitors of nuclear receptor binding SET domain protein 2 (NSD2) in an RCH-ACV wild type WT cells (2C) (AID 1645877); also: nearly all actives have a fitted effect of over 70% in size; also: potency is read from the fitted curve at half-maximal effect
# [2] = biological target: Glutathione peroxidase 1 (Homo sapiens) (UniProt P07203); test: Primary qHTS Assay for Inhibitors of Recombinant Selenoprotein Glutathione Peroxidase 1 (GPX1) (AID 1845191); also: nearly all actives have a fitted effect of over 65% in size
# Chain of Glutathione peroxidase 1 (Homo sapiens) (P07203 whole entry, looked up): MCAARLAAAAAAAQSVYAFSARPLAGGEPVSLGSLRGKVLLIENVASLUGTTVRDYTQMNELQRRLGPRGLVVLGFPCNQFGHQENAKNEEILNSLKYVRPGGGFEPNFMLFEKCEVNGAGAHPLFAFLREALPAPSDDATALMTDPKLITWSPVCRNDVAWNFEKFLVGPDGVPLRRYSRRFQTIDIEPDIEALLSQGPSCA
# How it was run: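 GR-coupled readout: NADPH consumption tracked by fluorescence, ex 340/em 450 nm, at t=0 and after 15 min at RT. Final mix 10 nM GPX1, 1 mM GSH, 0.5 mM CHP, 0.5 mM NADPH, 100 nM GR, 0.01% BSA, following 30 min enzyme–compound preincubation.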
# [3] = biological target: Phospholipid hydroperoxide glutathione peroxidase GPX4 (Homo sapiens) (UniProt P36969); test: Primary qHTS Assay for Inhibitors of Recombinant Selenoprotein Glutathione Peroxidase 4 (GPX4) (AID 1845192); also: nearly all actives have a fitted effect of over 65% in size; as to activity change, negative = inhibition: series mostly up to about 50 µM
# Chain of Phospholipid hydroperoxide glutathione peroxidase GPX4 (Homo sapiens) (P36969 whole entry, looked up): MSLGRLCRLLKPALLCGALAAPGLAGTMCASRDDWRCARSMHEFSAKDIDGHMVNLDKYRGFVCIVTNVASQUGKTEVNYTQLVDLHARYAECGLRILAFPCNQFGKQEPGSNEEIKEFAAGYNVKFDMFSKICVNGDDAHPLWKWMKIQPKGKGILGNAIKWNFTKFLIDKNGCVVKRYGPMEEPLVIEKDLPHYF
# How it was run: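 Steps: GPX4 plus compound, 30 min RT; add GR/GSH/NADPH master mix; start with cumene hydroperoxide; read 340/450 nm fluorescence at 0 and 15 min. Finals were 200 nM GPX4, 1 mM GSH, 0.5 mM CHP, 0.5 mM NADPH, 100 nM GR.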
# [4] = biological target: Luciferin 4-monooxygenase (Photinus pyralis) (UniProt P08659); test: Primary firefly luciferase (FLuc) qHTS assay for identification of artifact compounds. (AID 1845220); also: nearly all actives have a fitted effect of over 60% in size; also: potency is read from the fitted curve at half-maximal effect; as to activity change, negative = inhibition: series mostly up to about 54 µM
# How it was run: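 Enzymatic FLuc inhibition assay: compounds pre-exposed to luciferin/ATP (10 uM each) for 15 min, then purified P. pyralis enzyme at 10 nM added. Read-out: luminescence at 5 min.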
# [5] = Primary fluorescence-based thiol-reactive (MSTI) qHTS assay for identification of artifact compounds. (AID 1845221); also: nearly all actives have a fitted effect of over 65% in size; also: potency is read from the fitted curve at half-maximal effect;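 as to activity change, negative = thiol reactive: series mostly up to about 54 µM; thiol-reactive compounds lower the probe fluorescence signal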
# How it was run: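 Compounds were incubated 1 h at room temperature in the dark with the MSTI probe (4 uM) in PBS pH 7.4, 2% DMSO. Signals were normalized between Acetyl-MSTI and MSTI.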
# [6] = Primary redox qHTS assay for identification of artifact compounds. (AID 1845223)
# How it was run: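 Redox-cycling detection via DTT (250 uM final) oxidation coupled to Amplex Red (25 uM)/HRP (250 mU/mL) in HBSS. 15 min preincubation plus 30 min after DTT, room temperature. Ex/Em 525/598 nm; 4-parameter Hill fit against DMSO and 10 uM DA3003.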
# [7] = tested on: Nanoluciferase (engineered Oplophorus gracilirostris luciferase); test: Primary Nanoluciferase (NLuc) qHTS assay for identification of artifact compounds. (AID 1845222);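 also: NLuc secreted into diluted conditioned medium of S16 cells; series mostly up to about 54 µM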
# How it was run: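 S16 cell supernatant NLuc, 1:55; cpds qHTS; 15 min RT dark; Nano-Glo substrate 1:100, 5 min; luminescence; Hill fit of % inhibition.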
smiles,measurement,setting,value
Cc1oc2ccccc2c1CNC(=O)NCc1cccs1,Potency,[1],inactive
same,Potency,[2],inactive
same,Potency,[3],inactive
same,Potency,[4],inactive
same,Potency,[5],inactive
same,Potency,[6],inactive
CC/C=C/CC1=C(CCCCC(CCC(=O)O)OC(C)=O)CCC1=O (stereo unspecified),Potency,[1],12.7 µM (active)
same,Potency,[2],inactive
same,Potency,[3],inactive
same,Potency,[4],inactive
same,Potency,[5],inactive
same,Potency,[7],inactive
same,Potency,[6],inactive
Cc1ccccc1CN1C2=NCCN2C(=O)C2=C1CCN(Cc1ccccc1)C2,Potency,[1],inactive
same,Potency,[2],inactive
same,Potency,[3],inactive
same,Potency,[4],inactive
same,Potency,[5],inactive
same,Potency,[7],inactive
same,Potency,[6],inactive
COc1ccc(/C=C/C(=O)O[C@H]2[C@H](O[C@H]3[C@@H]4C=CO[C@@H](O[C@@H]5O[C@H](CO)[C@@H](O)[C@H](O)[C@H]5O)[C@@H]4[C@@]4(CO)O[C@@H]34)O[C@@H](C)[C@H](O)[C@H]2OC(C)=O)cc1,Potency,[1],inactive
same,Potency,[2],inactive
same,Potency,[3],inactive
same,Potency,[4],inactive
same,Potency,[7],inactive
N#Cc1cc(F)cc(-c2nc(-c3ccccn3)no2)c1,Potency,[1],inactive
same,Potency,[2],inactive
same,Potency,[3],inactive
same,Potency,[4],7.57 µM (active)
same,Potency,[5],inactive
same,Potency,[7],inactive
same,Potency,[6],inactive
CC(C)CC1NC(=O)C2CC3(O)c4ccccc4NC3N2C1=O (stereo unspecified),Potency,[1],inactive
same,Potency,[2],inactive
same,Potency,[3],inactive
same,Potency,[4],inactive
same,Potency,[7],inactive
C=C(C(=O)O)C1CCC2(C)CCCC(C)(O)C2C1 (stereo unspecified),Potency,[1],inactive
same,Potency,[2],inactive
same,Potency,[3],inactive
same,Potency,[4],inactive
same,Potency,[5],21.2 µM (active)
same,Potency,[7],inactive
same,Potency,[6],inactive
CC1(C)CC[C@]2(C(=O)OC3OC(CO)C(O)C(O)C3O)CC[C@]3(C)C(=CCC4[C@@]5(C)CC[C@H](OC6OC(C(=O)O)C(O)C(OC7OC(CO)C(O)C(O)C7O)C6O)C(C)(C)C5CC[C@]43C)C2C1 (stereo partly specified),"activity change, negative = cell killing",[1],-7.21% [at 9.23 µM] (inactive)
same,Potency,[2],inactive
same,Potency,[3],inactive
same,"activity change, negative = inhibition",[4],2.81% [at 11.6 µM] (inactive)
same,"activity change, negative = thiol reactive",[5],338% [at 11.5 µM] (inactive)
same,"activity, negative = inhibition",[7],2.64% [at 11.6 µM] (inactive)
same,redox activity (% of DA3003),[6],0.227% [at 11.5 µM] (inactive)
O=C(NCc1cccc(O)c1)c1cc2cc(F)ccc2[nH]1,Potency,[1],20.5 µM (active)
same,Potency,[2],inactive
same,Potency,[3],inactive
same,Potency,[4],inactive
same,Potency,[5],inactive
same,Potency,[7],inactive
same,Potency,[6],inactive
O=C1NC(=O)C(c2cn(-c3ccccc3)nc2-c2ccc(F)cc2)N1 (stereo unspecified),Potency,[1],inactive
same,Potency,[2],inactive
same,Potency,[3],inactive
same,Potency,[4],inactive
same,Potency,[5],inactive
same,Potency,[6],inactive
N#C[C@@H]1C[C@H](F)CN1C(=O)CNC1[C@H]2CN(C(=O)c3ccc(F)cc3)C[C@@H]12 (stereo partly specified),Potency,[1],inactive
same,Potency,[2],inactive
same,Potency,[3],inactive
same,Potency,[4],inactive
same,Potency,[5],inactive
same,Potency,[7],inactive
same,Potency,[6],inactive
COC(=O)CCSCc1ccc(-c2onc(C)c2NC(=O)OC(C)c2ccccc2Cl)cc1 (stereo unspecified),Potency,[1],inactive
same,Potency,[2],inactive
same,Potency,[3],inactive
same,Potency,[4],inactive
same,Potency,[5],inactive
same,Potency,[6],inactive
COC1CC(OC2CCC3(C)C(=CCC4C3C(OC(C)=O)C(OC(=O)/C=C/c3ccccc3)C3(C)C(C(C)O)CCC43O)C2)OC(C)C1OC1CC(OC)C(OC2OC(C)C(OC3OC(CO)C(O)C(O)C3O)C(OC)C2O)C(C)O1 (stereo unspecified),"activity change, negative = cell killing",[1],-17.6% [at 9.23 µM] (inactive)
same,outcome,[2],inactive [at 9.52 µM]
same,"activity change, negative = inhibition",[3],0.674% [at 9.73 µM] (inactive)
same,"activity change, negative = inhibition",[4],0.278% [at 11.6 µM] (inactive)
same,"activity change, negative = thiol reactive",[5],40.8% [at 11.5 µM] (inactive)
same,"activity, negative = inhibition",[7],3.09% [at 11.6 µM] (inactive)
same,redox activity (% of DA3003),[6],-2.26% [at 11.5 µM] (inactive)
Cc1cc(C)c(CNC(=O)c2cc(-c3ccc(CN4CCOCC4)cc3)cc3c2cnn3C2CCCC2)c(=O)[nH]1,Potency,[1],inactive and 18.6 µM (active)
same,Potency,[2],inactive
same,Potency,[3],inactive
same,Potency,[4],inactive
same,Potency,[5],inactive
same,Potency,[6],inactive
CS(=O)(=O)N(CC(=O)NCC1CC1)c1cc(C(F)(F)F)ccc1Cl,Potency,[1],inactive
same,Potency,[2],inactive
same,Potency,[3],inactive
same,Potency,[4],inactive
same,Potency,[5],inactive
same,Potency,[7],inactive
same,Potency,[6],inactive
Cc1ccc(S(=O)(=O)c2ccc([N+](=O)[O-])o2)cc1,Potency,[1],0.163 µM (active)
same,Potency,[2],inactive
same,Potency,[3],inactive
same,Potency,[4],inactive
same,Potency,[5],10.6 µM (active)
same,Potency,[6],inactive
Cc1cc(Cl)ccc1COc1ccnn1-c1cc(C(=O)O)ccn1,Potency,[1],inactive
same,Potency,[2],inactive
same,Potency,[3],inactive
same,Potency,[4],inactive
same,Potency,[5],inactive
same,Potency,[6],inactive
CCc1cc(CN2CC(C(=O)O)C2)sc1-c1noc(-c2ccc(Oc3ccccc3)cc2)n1,Potency,[1],10 µM (active)
same,Potency,[2],inactive
same,Potency,[3],inactive
same,Potency,[4],inactive
same,Potency,[5],inactive
same,Potency,[7],inactive
same,Potency,[6],inactive
C[C@@H]1O[C@@H](O[C@@H]2CO[C@@H](O[C@H]3CC[C@@]4(C)C(CC[C@]5(C)C4CC=C4[C@@H]6CC(C)(C)CC[C@]6(C(=O)O[C@@H]6O[C@H](CO)[C@@H](O)[C@H](O)[C@H]6O)CC[C@]45C)[C@]3(C)CO)[C@H](O)[C@H]2O[C@@H]2O[C@H](CO)[C@@H](O)[C@H](O)[C@H]2O)[C@H](O)[C@H](O)[C@H]1O (stereo partly specified),"activity change, negative = cell killing",[1],-18.1% [at 9.23 µM] (inactive)
same,Potency,[2],inactive
same,Potency,[3],inactive
same,outcome,[4],inactive [at 11.6 µM]
same,"activity change, negative = thiol reactive",[5],216% [at 11.5 µM] (inactive)
same,"activity, negative = inhibition",[7],-0.413% [at 11.6 µM] (inactive)
same,redox activity (% of DA3003),[6],7.97% [at 11.5 µM] (inactive)
c1ccc(-c2ncc(CN3CCN(c4ncccn4)CC3)[nH]2)cc1,Potency,[1],inactive
same,Potency,[2],inactive
same,Potency,[3],inactive
same,Potency,[4],inactive
same,Potency,[5],inactive
same,Potency,[7],inactive
same,Potency,[6],inactive
Cc1ccccc1C#Cc1ccc(CCC(=O)O)cc1,Potency,[1],inactive
same,Potency,[2],inactive
same,Potency,[3],inactive
same,Potency,[4],4.26 µM (active)
same,Potency,[5],inactive
same,Potency,[6],inactive
